# MITF inh – blocks human microphthalmia-associated transcription factor; 0.91% of 650,000 active; inhibition, % at 2.6 µM; O75030; AlphaScreen MITF homodimerization, bead proximity signal; in the data active = inhibition above about 50%;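 also: 0% = vehicle wells with protein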
# FBW7 activator – human FBW7 E3 ligase activation, primary screen; normalized activity (activation), % at 26.1 µM; 0.13% of 650,000 active; Q969H0; AlphaScreen FBW7–phospho-cyclin E peptide binding, activator screen; AID 1259310; in the data active = normalized activity above about 1.9%;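 also: purified mutant Fbw7 with reduced substrate affinity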
# Target sequence (Q969H0 whole entry, looked up): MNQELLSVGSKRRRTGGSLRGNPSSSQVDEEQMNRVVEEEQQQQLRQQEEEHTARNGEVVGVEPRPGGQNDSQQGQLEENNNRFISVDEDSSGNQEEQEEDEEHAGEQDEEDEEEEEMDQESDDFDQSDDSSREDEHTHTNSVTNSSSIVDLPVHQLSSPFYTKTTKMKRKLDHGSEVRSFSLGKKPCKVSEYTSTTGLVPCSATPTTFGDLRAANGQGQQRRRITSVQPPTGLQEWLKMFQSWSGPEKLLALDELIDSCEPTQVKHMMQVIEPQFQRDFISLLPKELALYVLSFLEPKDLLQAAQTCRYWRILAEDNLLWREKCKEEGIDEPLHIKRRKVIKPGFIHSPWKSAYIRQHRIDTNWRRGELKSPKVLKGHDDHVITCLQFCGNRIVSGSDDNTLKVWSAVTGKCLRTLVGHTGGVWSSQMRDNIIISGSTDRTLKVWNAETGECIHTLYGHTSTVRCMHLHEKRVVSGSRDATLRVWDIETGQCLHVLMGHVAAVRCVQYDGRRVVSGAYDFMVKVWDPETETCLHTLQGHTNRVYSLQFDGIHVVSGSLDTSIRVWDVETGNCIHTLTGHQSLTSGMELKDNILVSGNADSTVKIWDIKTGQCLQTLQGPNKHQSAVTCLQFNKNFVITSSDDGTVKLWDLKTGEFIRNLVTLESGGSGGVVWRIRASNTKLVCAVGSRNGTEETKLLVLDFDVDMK
# TEAD-YAP inh – TEAD-YAP interaction inhibition | AID 1259422 | HEK-TIYL cells, TEAD-Gal4/YAP UAS-luciferase luminescence | inhibition, % at 9.12 µM | 1.4% of 640,000 active; in the data active = inhibition above about 32%;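 also: 0% = median of test compound wells and 100% = reference inhibitor wells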
# GPR151 ag – human GPR151 activation; PathHunter beta-arrestin GPR151 cells, luminescence; Q8TDV0; 1% of 650,000 active; AID 1508602; activation, % at 11.2 µM; in the data active = activation above about 4.9%;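 also: 0% = median of compound wells and 100% = cells with positive control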
# * hit, by the source's call; ! = not confirmed by another sample. Most compounds without a hit are left out; they make up all but 3.4% or so of the library.
SMILES,MITF inh,FBW7 activator,TEAD-YAP inh,GPR151 ag
Cc1ccc(C(=O)c2cccc(N)c2)cc1C,8.3,1.1,56.6*,-0.6
CC(=O)NCCNc1nc2c(c(=O)n(C)c(=O)n2C)n1Cc1c(F)cccc1Cl,-3.3,-0.1,-6.5,0.1
COc1ccc(-c2nccc(Nc3cc(OC)c(OC)c(OC)c3)n2)cc1,-0.5,-0.2,60.4*,1.7
CN(Cc1cc([N+](=O)[O-])c2cccnc2c1O)C1CCCCC1,113.8*,-0.6,28.7,-1.9
O=S(=O)(c1ccc(Cl)cc1)N1CCN(C2CCCCC2)CC1,4.0,0.1,1.1,-1.2
COc1ccc(N/N=C(\Cl)C(C)=O)cc1,20.3,1.9*,3.7,0.7
C[C@@H]1O[C@@H](OC[C@H]2OC(Oc3c(-c4ccc(O)c(O)c4)oc4cc(O)cc(O)c4c3=O)[C@H](O)[C@@H](O)[C@@H]2O)[C@H](O)[C@H](O)[C@H]1O (some centres not stated),82.1*,-0.3,6.7,-0.1
Cc1cncc2cccc(NC3CCNC3)c12 (configuration not stated),8.0,-0.1,68.8*,0.5
COc1ccnc(N2CCC(N(Cc3ccco3)S(=O)(=O)c3cccs3)CC2)n1,-10.5,-0.4,13.0,1.3
CC(C)[C@@H](CO)Nc1ccc2ncc(-c3cccc(CO)c3)n2n1,9.9,-0.3,42.6*,-0.2
O=C(Nc1nc(-c2ccccn2)cs1)c1ccc(S(=O)(=O)N2CCOCC2)cc1,48.8,0.1,47.8*,-1.1
CN(C)c1ccc(/C=C(\C#N)c2nc3ccccc3s2)o1,-4.0,-0.3,53.2*,0.1
Cc1cc(NCCc2ccc(O)cc2)nc(Nc2ccc(N3CCOCC3)cc2)n1,26.1,-0.3,62.4*,2.4
Cc1nc(SCc2nnc(-c3ccccc3)o2)c(C#N)c(C)c1C,-3.2,-0.4,92.1*,0.1
Cc1ccc(-c2cc(C(F)(F)F)n3nc(C(=O)Nc4ccc(Cl)c(Cl)c4)c(Cl)c3n2)cc1,8.7,0.2,-6.4,0.5
COc1ccccc1N1CCN(c2nnnn2-c2ccccc2)CC1,3.3,-0.2,36.8*,-0.6
CCOCCOC(=O)c1ccc(NC(=O)c2ccc(C(C)(C)C)cc2)cc1,2.6,0.3,68.6*,0.2
CCc1c(C(=O)N/N=C/c2ccc(O)cc2O)nnn1-c1nonc1N,-0.2,0.1,76.3*,-1.8
CCNC(=O)c1ccccc1NC(=O)c1cccc(S(=O)(=O)N2CCCCC2)c1,8.9,-0.2,9.1,-0.2
COc1ccccc1-c1cc(C(=O)Nc2cc(OC)c(OC)c(OC)c2)no1,24.4,0.0,45.9*,0.3
NS(=O)(=O)c1cccc2c1c([N+](=O)[O-])cc1[nH]c(=O)c(=O)[nH]c12,69.1*!,0.8,-2.1,-0.1
O=C1C(=O)c2cc([N+](=O)[O-])ccc2-c2ccc([N+](=O)[O-])cc21,15.3,-0.6,53.5*,1.1
O=C(CSCc1ccc(Br)cc1)NCCSCc1ccco1,11.7,0.0,-2.2,0.5
O=C(c1cc2c(ccc3ccccc32)oc1=O)N1CCOCC1,-5.5,-0.1,-29.2,0.3
CCC(=O)NC(c1ccccc1)c1cc([N+](=O)[O-])c2cccnc2c1O (configuration not stated),84.0*,-0.9,-6.1,-1.2
SMILES,MITF inh,FBW7 activator,TEAD-YAP inh,GPR151 ag
CCCCCCCc1c2c(C)c(C(=O)OCC)nc-2cc2n1C(C)C(C)=C2C (configuration not stated),3.4,-0.1,28.9,0.9
CC(=O)Oc1ccc2cc(NC(=O)c3ccc(C)cc3)c(=O)oc2c1,9.1,0.0,52.5*,-0.4
CCOCCOC(=O)C1=C(C)NC2=C(C(=O)CC(c3ccccc3)C2)C1c1ccccc1[N+](=O)[O-] (configuration not stated),11.5,-0.4,4.2,-1.3
Fc1ccccc1-c1cnn2c(NCCc3ccccn3)ccnc12,-13.7,-0.4,72.5*,-2.6
c1ccc2c(c1)nc1n(CCN3CCCCC3)cnn21,19.0,2.1*,-5.7,-1.1
Oc1ccc(CCNc2ccnc(Nc3ccc(N4CCOCC4)cc3)n2)cc1,8.5,-0.1,44.5*,2.6
CCc1ccc(CNC(=O)CCn2nc(-c3ccc(C)cc3)ccc2=O)cc1,1.1,-0.2,-5.9,0.6
CCc1c(C)sc(NC(=O)C2C3C=CC(C3)C2C(=O)O)c1C(=O)OC (configuration not stated),12.0,0.0,31.9*,-1.7
Cc1cc(NC2CCN(Cc3ccccc3)CC2)nc(-c2cccs2)n1,9.6,-0.1,7.5,2.0
Cc1cc(C(=O)CSc2nc3ccccc3[nH]2)c(C)n1CC1CCCO1 (configuration not stated),9.9,0.0,40.2*,-0.1
CCOc1ccc(/C=C2\C(=O)NC(=S)N(CC)C2=O)c2ccccc12,13.6,-0.3,8.5,-1.8
COc1ccc(-n2cc(-c3cc4ccccc4oc3=O)[nH]c2=S)cc1,4.8,-0.1,17.4,-0.2
O=C(Nc1ccccc1[N+](=O)[O-])c1cc(Br)ccc1O,3.9,0.1,-9.8,-0.4
Cc1ccsc1C(=O)OCC(=O)c1cc(C)n(C)c1C,3.3,-0.2,66.1*,-5.9
CCOc1cc(C2Nc3cc(C)c(C)cc3NC3=C2C(=O)CC(C)(C)C3)cc(Cl)c1O (configuration not stated),1.9,0.1,-0.6,-0.4
COc1ccc(NC(=O)c2oc3ccccc3c2NC(=O)CC(C)(C)C)c(OC)c1,-2.9,0.0,1.3,-0.3
COc1c(NC(=O)Nc2ccccc2C)cc([N+](=O)[O-])c(OC)c1C,5.7,0.0,44.5*,1.1
Nn1c(SCC(=O)N2CCN(c3ccccc3)CC2)nnc1C1CCCCC1,5.2,-0.2,-1.3,-0.9
COc1cncc(-c2cnc(N)c(-c3cccc(N(C)C)c3)n2)c1,12.2,0.6,2.8,-1.9
N/C(=N\NC(=O)c1ccc(F)cc1)c1cc2c(ccc3ccccc32)oc1=O,5.8,-0.1,-7.8,-1.2
O=C(O)c1ccc([C@@H]2Nc3ccc(F)cc3[C@@H]3C=CC[C@@H]32)cc1,65.5*,-1.0,3.7,-0.7
CC(C)OC(=O)c1c(-c2ccc(Br)cc2)csc1NC(=O)/C=C/C(=O)O,2.2,0.1,36.0*,1.7
CCS(=O)(=O)N1CCN=C1SCc1cccc([N+](=O)[O-])c1,34.4,0.0,5.6,0.4
COc1ccc(C2NC(=O)NC(C)=C2C(=O)Nc2ccc(Br)cc2)cc1 (configuration not stated),5.0,0.6,46.8*,-0.8
COc1ccc(N2C(=O)C3C(c4cccc(Br)c4)OC4(C(=O)c5ccccc5C4=O)C3C2=O)cc1 (configuration not stated),81.3*,0.1,5.4,-0.4
SMILES,MITF inh,FBW7 activator,TEAD-YAP inh,GPR151 ag
COc1cccc(NC(=O)CSC2=C(C#N)C(c3cccs3)CC(=O)N2)c1 (configuration not stated),-10.8,-0.3,39.6*,0.7
CCOC(=O)C(=CNc1ccccc1Br)C(=O)OCC,-17.5,0.3,-10.0,0.3
O=C(OC(c1ccccc1)c1nccc2ccccc12)c1ccc(F)cc1 (configuration not stated),-18.0,0.9,52.2*,0.7
CC(Sc1ccc([N+](=O)[O-])cc1)C(=O)O (configuration not stated),4.4,0.0,6.5,0.2
COc1cc(/C=C2\NC(=S)NC2=O)cc(Br)c1OC,4.8,1.0,-8.9,1.0
Cc1noc(C)c1C(=O)NCC1Cc2cc(-c3ccc(S(C)(=O)=O)cc3)ccc2O1 (configuration not stated),-13.4,-0.1,7.9,0.1
CCC(CC)C(=O)Nc1ccc(S(=O)(=O)N2CCC(c3nc4ccccc4[nH]3)CC2)cc1,16.1,0.0,12.5,-0.1
CCOC(=O)/C(C#N)=N/Nc1cc(C(N)=O)c(Cl)cc1Cl,3.9,0.0,10.5,1.3
CCC(CC)c1nnc(NC(=O)c2cc(S(=O)(=O)N3CCOCC3)ccc2C)s1,1.5,0.0,-2.4,0.7
